In general, AC50 refers to the concentration giving half of the maximal activity seen.

Inconclusive results are not listed. Active and inactive are the calls of the source. Rule for the calls: active = hit-call score of the fitted dose curve at least 0.9, where 1 is the maximum; inconclusive = response in the unintended direction; inactive = score below 0.9.

The assay in a line: ACEA_ER_AUC_viability: ACEA Biosciences xCELLigence Real-Time Cell Analysis on Estrogen Receptor Agonism for Viability (AID 2283782).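 Note: continuous compound exposure with impedance area under curve over 80 h; hit means loss of impedance signal meaning reduced cell growth or viability.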 The procedure, abridged: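 T-47D; phenol red-free RPMI1640 + 10% CS-FBS; 8 conc., 1:4 serial, max 100 uM final, ≤0.5% DMSO; n = 2; continuous exposure; impedance monitored to 80 h post-dose; AUC vs DMSO.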
On to `CCCCCCCCCCCC(=O)OCC(O)CO` (stereo not drawn), for which the AC50 was 50 µM (active).

Turning to `CC1CC(O)CC(C)(C)C1` (stereo not drawn), the outcome was inactive.

Turning to `OCCc1ccccc1`, the molecule was called inactive.

Consider `CCCCCCCC(=O)OCCCCCC`, for which the call was inactive.

Consider `COC(=O)c1ccc([N+](=O)[O-])cc1`, for which the AC50 is 80.2 µM (active).

With `[O-]n1ccccc1=S.[O-]n1ccccc1=S.[Zn+2]`, the AC50 was 2.84 µM (active).

On to `CC1=CC[C@@]23C[C@@H]1C(C)(C)[C@@H]2CC[C@H]3C`, for which the AC50 is 78.5 µM (active).

`CN(C)C(=S)SC(=S)N(C)C`: the AC50 was 90.3 µM (active).

`C=CC(=C)CCCC(C)(C)OC(C)=O`: the outcome was inactive.

As to `CCCN(CCC)S(=O)(=O)c1ccc(C(=O)O)cc1`, the molecule was classed as inactive.

Consider `Nc1ccc2c(O)cc(S(=O)(=O)O)cc2c1`, for which the molecule was classed as inactive.

In the case of `CCCCCCC(O)CCCCCCCCCCC(=O)O` (stereo not drawn), the molecule was called inactive.

For the molecule `CC(C)c1ccccc1O`, the molecule was classed as inactive.

On to `CC(C)OCCO`, for which the outcome was inactive.

For `OCCCCC(O)CO` (stereo not drawn), the molecule was called inactive.

On to `CC=Cc1ccc(OC)c(OC)c1`, for which the molecule was classed as inactive.

Regarding `NC1CCCCC1N` (stereo not drawn), the AC50 was 77.1 µM (active).

For `O=[N+]([O-])c1cccc(Cl)c1`, the molecule was called inactive.

As to `O=C1c2ccccc2C(=O)c2c(O)ccc(O)c21`, the outcome was inactive.

With `OCC(O)c1ccccc1` (stereo not drawn), the call was inactive.

`CC1(C)CCC[C@]2(C)[C@H]3CCO[C@]3(C)CC[C@@H]12`: the AC50 was 76.2 µM (active).

Consider `CS(=O)(=O)c1ccc(Cl)cc1`, for which the result was inactive.

Turning to `C=C1C[C@]23C[C@@]1(O)CC[C@H]2[C@@]12C=C[C@H](O)[C@@](C)(C(=O)O1)[C@H]2[C@@H]3C(=O)O`, the outcome was inactive.

Consider `CC(C)CC(C)CC(O)CC(C)C` (stereo not drawn), for which the molecule was called inactive.

Consider `CC1C2CC(CC2C2CCCC(O)C2)C1(C)C` (stereo not drawn), for which the AC50 was 84.8 µM (active).

Consider `CC(=O)NCCO`, for which the molecule was called inactive.

Take `CCCC(=O)OCCc1ccccc1`: the AC50 was 25.7 µM (active).

Turning to `CCCC[O][Al]([O]CCCC)[O]CCCC`, the AC50 is 59.3 µM (active).

`CCc1cc(C(C)(C)C)c(O)c(C(C)(C)C)c1`: the AC50 is 81.8 µM (active).

Turning to `CCOC(=O)c1ccc(N)cc1`, the outcome was inactive.

With `CN(C)c1ccncc1`, the AC50 was 32.7 µM (active).

Take `CC(=O)C(C)O` (stereo not drawn): the outcome was inactive.

In the case of `O=C(O)c1cccnc1C(=O)O`, the call was inactive.

For `c1ccc(CCc2ccccc2)cc1`, the molecule was called inactive.

In the case of `CCCC(=O)c1ccccc1`, the molecule was called inactive.

For the molecule `COc1cc([C@@H]2c3cc4c(cc3[C@@H](O[C@@H]3O[C@@H]5CO[C@@H](C)O[C@H]5[C@H](O)[C@H]3O)[C@H]3COC(=O)[C@H]23)OCO4)cc(OC)c1O`, the AC50 is 10.6 µM (active).

Take `CCCCOCC`: the molecule was classed as inactive.

Turning to `c1ccc(CN(Cc2ccccc2)Cc2ccccc2)cc1`, the AC50 is 89 µM (active).
